Reference: PubChem BioAssay AID743286 (National Center for Advancing Translational Sciences (NCATS), 2014)
Among all 1,100 compounds or so, about 340 (31%) were called active. Roughly 40% stayed inconclusive and do not appear here. Only a sample is shown. Values without a mark were called inactive. The call rests on the fitted dose curve; in most records, active means well fitted inhibition curve with a large enough effect; inconclusive means small, poorly fitted or top-dose-only effect; inactive means flat fitted curve, though single readings scatter.

These compounds were tested against Phosphatidylinositol 5-phosphate 4-kinase type-2 alpha (Homo sapiens) (UniProt P48426) (assay: qHTS for Inhibitors of PI5P4K: Confirmation in Primary Assay). Conditions: PI5P4Kalpha enzyme, ADP-Glo luminescence, 60 min; series mostly up to 76.9 µM; activity change, negative = inhibition: at the top concentration.
Source text: In addition to finding PI5P, we discovered the type II phosphatidylinositol 5-phosphate 4-kinase (PI5P4K) family (alpha, beta, gamma isoforms) that catalyze the conversion of PI5P to PI(4,5)P2. Alternatively, PI(4,5)P2 can also be synthesized through phosphatidylinositol-4-phosphate (PI4P) by the type I phosphatidylinositol 4-phosphate 5-kinases (PI4P5K). These PI5P4K enzymes therefore represent one way by which cells can regulate endogenous PI5P levels and play important roles in insulin signaling and in stress responses. […] A qHTS PI5P4K-alpha ADP-Glo assay was developed to identify specific modulators of human PI5P4K, phosphatidylinositol-5-phosphate 4-kinase (Type II PIPK). This assay was screened against the MLSMR containing ~400,000 small molecules (PubChem AID 652105). To confirm that the hits were not interacting with the detection enzyme system, a 1536-well counterscreen against the ADP-Glo kit (Promega) was utilized, as described in Davis et al., 2013 [1]. Davis et al., PLoS One. 2013;8(1):e54127. NIH Chemical Genomics Center [NCGC] NIH Molecular Libraries Probe Centers Network [MLPCN] MLPCN Grant: MH096575 Assay Submitter (PI): Atsuo Sasaki, Beth Israel Deaconess Medical Center
2 microL of PI5P4Kalpha/substrate buffer (columns 1-2, 5-48) are dispensed into Greiner white solid bottom 1536-well assay plates; column 3 receives only PI5P4Kalpha buffer as 0x substrate controls; column 4 receives only substrate buffer as 0x PI5P4Kalpha controls. Final assay buffer consists of 0.038 M HEPES pH 7.4, 0.28 mM EGTA, 0.1% CHAPS, and 5% DMSO (final concentration). Compounds are then transferred via Kalypsys pin tool equipped with 1536-pin array (10 nL slotted pins, V&P Scientific, San Diego, CA). Following addition of compound, 1 microL of ATP (5 microM final concentration, all columns) is added to initiate the reaction. ATP is diluted in an assay buffer consisting of 0.02 M HEPES pH 7.4, 60 mM MgCl2, 15 microM ATP, and 0.1% CHAPS. The plates are then incubated at room temperature for 60 minutes. ADP-Glo reagent 1 is added (2 microL) and plates incubated for 45 minutes, before ADP-Glo reagent 2 (4 microL) is added and plates incubated for 30 minutes. They are then transferred to a ViewLux high-throughput CCD imager (PerkinElmer) wherein single end-point measurements of luminescence are acquired using a clear filter.
Further: nearly all actives have a fitted effect of over 65% in size.
On the % scale 0 is the no-effect control and ±100 the full control effect; potency means the concentration at half of the fitted maximal effect.

Sequence of Phosphatidylinositol 5-phosphate 4-kinase type-2 alpha (Homo sapiens) (P48426 whole entry, looked up, canonical isoform): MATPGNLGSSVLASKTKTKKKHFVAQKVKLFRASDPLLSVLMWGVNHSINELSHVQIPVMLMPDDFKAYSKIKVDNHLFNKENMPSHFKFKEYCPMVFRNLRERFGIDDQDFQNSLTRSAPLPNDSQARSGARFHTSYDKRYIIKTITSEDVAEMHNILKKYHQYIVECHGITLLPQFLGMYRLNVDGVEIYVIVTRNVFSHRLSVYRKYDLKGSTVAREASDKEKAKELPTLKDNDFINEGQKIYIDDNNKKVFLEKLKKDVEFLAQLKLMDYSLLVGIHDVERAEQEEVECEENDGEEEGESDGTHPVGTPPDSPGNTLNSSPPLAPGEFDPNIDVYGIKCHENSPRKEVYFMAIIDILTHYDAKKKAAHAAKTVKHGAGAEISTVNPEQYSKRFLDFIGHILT

| SMILES | activity change, negative = inhibition [%] | Potency |
| --- | --- | --- |
| O=C(NC1CCCC1)C(c1ccncc1)N(C(=O)c1csnn1)c1ccccc1F (stereo not given) | 2.88 |  |
| Cc1ccc(C)c(NC(=O)c2ccc3c(c2)N(Cc2ccc(F)cc2)C(=O)CS3=O)c1 (stereo not given) | -0.517 |  |
| COc1ccccc1N1CCN(C(=O)c2ccc(C(C)(C)C)cc2)CC1 | 0.452 |  |
| Cc1cccc(C)c1NC(=O)C(c1ccccc1)n1c(=O)c(-c2ccco2)nc2ccccc21 (stereo not given) | -24.1 |  |
| CCC(C)n1c(SCC(=O)Nc2ccc3[nH]c(=O)[nH]c3c2)nc2ccccc2c1=O (stereo not given) | -23.7 |  |
| Cc1csc(NC(=O)CSc2nc3[nH]ncc3c(=O)[nH]2)n1 | -24.4 |  |
| CCCCNC(=O)c1ccc2nc(-c3ccco3)c(-c3ccco3)nc2c1 |  | 12.6 µM (active) |
| O=C(c1ccc(OCCN2CCCCC2)cc1)c1c(-c2ccc(O)cc2)sc2cc(O)ccc12 | -20.9 |  |
| O=C(NCc1ccco1)c1ccc([N+](=O)[O-])o1 |  | 31.6 µM (active) |
| COc1ccc(S(=O)(=O)N(C(=O)c2ccco2)c2cc3sc(=O)oc3c3ccccc23)cc1 | -19.6 |  |
| CCOc1ccc(S(=O)(=O)N2CCN(c3ccc(C)cc3C)CC2)cc1 | 11.9 |  |
| O=C(N[C@@H](Cc1ccccc1)C(=O)OCc1ccccc1)c1nc[nH]c1C(=O)NC(c1ccccc1)c1ccccc1 | 7.69 |  |
| COc1ccc(N2CCN(C(=O)c3[nH]c(C(F)(F)F)nc3-c3ccccc3)CC2)cc1 | -2.12 |  |
| Nc1nc(N)c2cc(S(=O)(=O)c3cccc(C(F)(F)F)c3)ccc2n1 | -26.5 |  |
| N#CC1=C2SCN(c3ccc(F)cc3)CN2C(=O)CC1c1cccc(F)c1 (stereo not given) |  | 20 µM (active) |
| COc1ccc(CCNC(=O)C2CC(c3cccc(F)c3)=NO2)cc1 (stereo not given) | -4.13 |  |
| NC(=O)c1c(NC(=O)c2cc3ccccc3o2)sc2c1CCC2 |  | 31.6 µM (active) |
| Nc1cc(-c2ccncc2)c[nH]c1=O | -15.9 |  |
| COc1ccccc1N(CC(=O)N1CCC(C(N)=O)CC1)S(=O)(=O)c1ccccc1 | -7.71 |  |
| CCn1cc(C(=O)N2CCN(c3cccc(C)c3C)CC2)c(=O)c2ccc(C)nc21 | -4.99 |  |
| COc1ccc(Cl)cc1S(=O)(=O)NCCCn1ccnc1 | 15.4 |  |
| CCOC(=O)CSc1nc2ccc(NC(=O)CSc3nnnn3Cc3ccccc3)cc2s1 | -28.3 |  |
| Cc1cccc(-n2c(SCC(N)=O)nc3c(c2=O)C2(CCCC2)Cc2ccccc2-3)c1 | 3.23 |  |
| Cc1cc(NC(=O)CSc2cn(CCNC(=O)c3ccccc3)c3ccccc23)no1 |  | 14.1 µM (active) |
| O=C(Nc1ccc(S(=O)(=O)Nc2nccs2)cc1)c1nn(-c2ccc(F)cc2)ccc1=O |  | 15.8 µM (active) |

| SMILES | activity change, negative = inhibition [%] | Potency |
| --- | --- | --- |
| COC(=O)c1c(NC(C)=O)sc(C(=O)Nc2ccccc2)c1C | -0.19 |  |
| Cn1nnnc1Sc1ncnc2scc(-c3ccccc3C(F)(F)F)c12 |  | 17.8 µM (active) |
| COc1ccc2ccccc2c1C1CC(=O)N2CN(C3CCCCC3)CSC2=C1C#N (stereo not given) |  | 15.8 µM (active) |
| CCN1CCN(Cc2ccc(NC(=O)c3cc(NC(=O)c4cc5cccc(OC)c5o4)cc(OC)c3)cc2C(F)(F)F)CC1 |  | 25.1 µM (active) |
| O=S(=O)(Nc1ccc2cn[nH]c2c1)c1ccccc1 | 0.969 |  |
| COCCNC(=O)C(c1ccc(Cl)cc1)N(Cc1ccco1)C(=O)CCC(=O)Nc1ccccn1 (stereo not given) | 0.846 |  |
| O=C(c1cccc(-n2cccc2)c1)N1CCN(S(=O)(=O)c2ccccc2)CC1 |  | 3.98 µM (active) |
| Cc1ccc(-c2cc(C(=O)NCc3ccco3)c3ccccc3n2)o1 |  | 14.1 µM (active) |
| O=C(COc1ccc([N+](=O)[O-])cc1)Nc1cccnc1 | -5.44 |  |
| O=S(=O)(c1ccccc1)N1N=C(c2cccs2)CC1c1ccc(Br)cc1 (stereo not given) | 4.73 |  |
| COc1ccc(-c2cc(C(F)F)n3ncc(C(=O)n4ccnc4C)c3n2)cc1 | -18.4 |  |
| Cc1ccc(NCC(=O)Nc2ccc(Br)cc2)cc1C | 8.83 |  |
| O=C(CCNS(=O)(=O)c1ccc(Br)s1)NCc1ccccc1Cl | 5.56 |  |
| CC(=O)Nc1ccc2nc(SCC(=O)NCCOc3ccccc3)sc2c1 | -0.149 |  |
| COc1ccc(C(=O)NCCSc2ccccc2)cc1OC | -0.179 |  |
| NC(=O)c1ccc(-n2c(CCC(=O)O)ccc2-c2cccs2)cc1 |  | 3.98 µM (active) |
| COc1ccc(C(=O)N2CCC(C(=O)Nc3ccc(C)cc3)CC2)cc1 | -0.331 |  |
| O=C(COc1ccc2ccccc2c1)Nc1cccc(C(=O)Nc2ccccc2C(=O)O)c1 |  | 20 µM (active) |
| C[C@H]1CN=C(Nc2ccccc2)N1CCCC1CCCCC1 | -0.725 |  |
| COc1cccc(N2CCN(C(=O)c3ccc(CS(=O)c4ccccc4C)o3)CC2)c1 (stereo not given) | 1.63 |  |
| NC(=O)[C@@H]1CC2(CC(c3cccc(NC(=O)COc4ccc(Cl)cc4)c3)=NO2)CN1C(=O)COc1ccc(Cl)cc1 (stereo not given in full) | -15.9 |  |
| Cc1ccn2c(NC3CCCC3)c(-c3cccs3)nc2c1 | 6.53 |  |
| Cc1ccc(CNC(=O)CSc2ncccn2)cc1 | 0.997 |  |
| O=C(COC(=O)C1CCCCC1)Nc1ccccc1OC(F)F | 3.6 |  |
| CC(NC(=O)c1ccnn1C)C1CCCO1 (stereo not given) | 7.18 |  |
